# Bioassay records as filed in PubChem.
# Rab9 promoter act: qHTS Assay for Rab9 Promoter Activators | Huh7 Rab9 promoter-luciferase reporter, luminescence, 24 h | Potency, µM (top dose mostly 9.22 µM), most hits filed as activators | hit rate 2.8% among 320,000; note: nearly all actives have a fitted effect of over 60% in size
#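 Huh7 cells stably carrying a Rab9 promoter-luciferase reporter, 1500 cells per well in OP-MEM I with 10% FBS, treated with compound 24 hours at 37C. Luciferase activity read by luminescence after 10 minutes with Amplite reagent.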
# Luc counter: Counterscreen for Luciferase (Kinase-Glo TM) Inhibition; Luciferin 4-monooxygenase (Photuris pensylvanica), Q27757; Kinase-Glo luciferase, ATP luminescence, 8 min; Potency, µM (highest dose often 38.3 µM), actives largely listed as inhibitors; hit rate 0.28% among 200,000; AID 1379, 2008; note: nearly all actives have a fitted effect of over 60% in size
#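 Recombinant Kinase-Glo luciferase, 10 uM ATP (linear range), luciferin; imidazole pH 7.2 / KCl / MgCl2 / Tween / BSA buffer; 8 min RT; luminescence.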
# FLuc counter: qHTS profiling assay for firefly luciferase inhibitor/activator using purifed enzyme and Km concentrations of substrates (counterscreen for miR-21 project). purified FLuc, Km substrates, luminescence inhibition. Potency, µM (series often up to 57.5 µM), actives largely listed as inhibitors. hit rate 6.9% among 360,000. AID 588342, 2011; note: nearly all actives have a fitted effect of over 55% in size
# Target sequence (P08659 whole entry, looked up): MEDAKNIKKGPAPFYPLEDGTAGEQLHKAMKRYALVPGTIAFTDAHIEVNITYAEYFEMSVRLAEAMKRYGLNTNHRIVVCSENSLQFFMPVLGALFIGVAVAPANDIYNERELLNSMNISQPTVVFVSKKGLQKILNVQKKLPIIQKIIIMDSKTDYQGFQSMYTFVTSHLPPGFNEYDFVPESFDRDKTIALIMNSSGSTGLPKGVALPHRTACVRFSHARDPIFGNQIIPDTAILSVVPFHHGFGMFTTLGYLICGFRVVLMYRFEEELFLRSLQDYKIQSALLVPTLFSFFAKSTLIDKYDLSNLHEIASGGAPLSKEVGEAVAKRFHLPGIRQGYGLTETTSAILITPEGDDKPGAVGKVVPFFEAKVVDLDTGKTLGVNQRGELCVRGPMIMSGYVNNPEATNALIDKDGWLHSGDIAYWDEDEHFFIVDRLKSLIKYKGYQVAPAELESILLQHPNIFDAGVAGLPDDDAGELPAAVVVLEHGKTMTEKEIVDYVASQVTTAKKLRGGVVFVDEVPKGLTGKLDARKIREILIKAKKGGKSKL
#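 Purified P. pyralis luciferase, 10 nM final, with Km-level 10 uM D-luciferin and 10 uM ATP in 50 mM Tris acetate pH 7.5, 10 mM Mg acetate, 0.01% Tween-20, 0.05% BSA; 6-point qHTS titration about 60 µM downward; luminescence read.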
# NPC1 promoter act: qHTS Assay for NPC1 Promoter Activators | Huh7 NPC1 promoter luciferase reporter, 24 h | Potency, µM (highest dose often 9.22 µM), hits mostly activators | hit rate 2.4% among 320,000; note: nearly all actives have a fitted effect of over 60% in size
#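 In 1536-well qHTS, Huh7 cells harboring an NPC1 promoter–luciferase construct received compound for 24 h; activation was quantified by luminescence following luciferase reagent addition.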
# ELG1 genotoxic: qHTS screen for small molecules that induce genotoxicity in human embryonic kidney (HEK293T) cells expressing luciferase-tagged ELG1. Potency, µM (titrated, usually from 46 µM), usual class: activators. HEK293T ELG1-luciferase reporter, luminescence, 16 h. hit rate 1.3% among 330,000. AID 504466, 2011; note: nearly all actives have a fitted effect of over 60% in size
#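 Screening used a luciferase reporter fused to human ELG1 in HEK293T cells. Luminescence was read on a CCD plate imager after 16 hr exposure and 30 min ONE-Glo incubation.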
# SMN2 splice enh: qHTS Assay for Enhancers of SMN2 Splice Variant Expression. AID 1458, 2008. Potency, µM (doses to about 46.1 µM), hits mostly activators. hit rate 2.8% among 210,000. HEK293 SMN2-luciferase splicing reporter, luminescence, 30-36 h; note: nearly all actives have a fitted effect of over 55% in size
#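 HEK293 cells carry an SMN2 […]–luciferase reporter in which exon 7 inclusion puts luciferase in frame. Cells were plated 10-12 h before compound addition, then incubated 30-36 h at 37C. ONE-Glo luminescence was read; sodium butyrate at 4.5 mM final served as control.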
# Numbers stand for hits; 0 = inactive; ? = inconclusive; - = no result shown; [ ] = remark or other dose. Only some compounds are listed: those with a hit (about 7.5% of all), similar ones and a draw of the others. Calls come from the whole dose curve; as a rule, active = well fitted curve in the direction sought with a large enough effect; inconclusive = small, poorly fitted or top-dose-only effect, or another doubt; inactive = no such curve, though single readings can be large; an effect the other way counts as inactive or inconclusive.
SMILES,Rab9 promoter act,Luc counter,FLuc counter,NPC1 promoter act,ELG1 genotoxic,SMN2 splice enh
COc1cccc(/C=C2\SC(=S)N(N3C(=O)CCCC3=O)C2=O)c1,0,0,21µM,0,0,0
CCC(C)NC(=O)c1cc2cc(S(=O)(=O)N3CCCCC3)ccc2n1C (stereo unspecified),-,-,0,-,-,-
CCc1ccc(-c2ccc(C(=O)O)cc2)nc1,3.55µM,0,8.49µM,?,0,?
CCN1C(=O)CC(NCc2ccc(S(N)(=O)=O)cc2)C1=O (stereo unspecified),0,-,0,0,0,-
C=CCn1c(=O)c(C(=O)Nc2ccccc2O)c(O)c2ccccc21,0,0,?,0,0,0
O=C(N/N=C/c1ccccc1F)c1ccccc1OCc1ccccc1,0,-,17µM,0,0,-
C/C(=N/NC(=O)c1ccco1)c1cccc(NC(=O)c2ccc(C)o2)c1,0,0,15µM,0,0,0
Oc1ccc2ccccc2c1N=Nc1ccc(F)cc1,0,-,0,0,0,-
CC(C)=C(NC(=O)c1ccccc1Br)C(=O)NCCc1nc2ccccc2[nH]1,0,-,?,0,0,-
Cc1ccc2oc(=O)c3cc(C(=O)Nc4ccccc4C(N)=O)sc3c2c1,-,-,0,-,-,0
CN1CCN(C(=O)c2ccc(-n3c(=O)c(=O)[nH]c4ccccc43)cc2)CC1,-,0,-,-,-,-
Cc1cc(C)cc(OC(C)C(=O)Nc2ccccc2C(=O)NCc2cccnc2)c1 (stereo unspecified),0,-,0,0,0,-
CCOC(=O)N1CCc2c(sc(NCc3sccc3C)c2C(=O)Nc2cc(Cl)ccc2OC)C1,-,-,0,-,-,-
c1ccc(CNc2nc3ccccc3c3nc(-c4ccccc4)nn23)cc1,-,-,0,-,-,0
O=C(O)CNC(=O)c1ccccc1,0,0,0,0,0,-
O=C(Nc1cccc2nsnc12)c1ccc2c(c1)OCO2,?,0,17µM,?,0,0
Nn1c(-c2ccccc2Cl)nnc1-c1ccccc1Cl,3.98µM,0,0.953µM,3.55µM,?,?
Cc1cc(C(=O)NNc2c(Cl)cccc2Cl)no1,0,-,0,0,0,-
Cc1ccc(NC(=O)C(C)C(=O)Nc2ccc(C)cc2)cc1,0,0,0,0,0,0
COc1ccc2c(c1)oc(=O)c1cc(OC)ccc12,2.5µM,-,3µM,2.5µM,10µM,-
O=C(O)CCC(=O)Nc1cc(C(F)(F)F)cc(C(F)(F)F)c1,0,-,0,0,0,-
CN(CCc1ccccn1)C(=O)CCc1nnc(CCCc2ccccc2)o1,?,0,15µM,?,?,-
O=[N+]([O-])c1cnc2nc(-c3ccncc3)nn2c1O,0,11µM,21µM,0,0,0
Cc1ccc(O)c(NC(=O)c2ccco2)c1,0,0,6µM,?,0,16µM
Cc1ccc(/C=C/C(=O)Nc2nc3ccccc3[nH]2)cc1,1.8µM,0,?,3.2µM,10µM,10µM
SMILES,Rab9 promoter act,Luc counter,FLuc counter,NPC1 promoter act,ELG1 genotoxic,SMN2 splice enh
COc1ccc(NC(=O)c2nc3ccccc3s2)cc1,1.6µM,8.9µM,1.1µM,3.5µM,1.3µM,?
CC1CCc2c(sc(NC(=O)c3ccccc3C(=O)O)c2C#N)C1 (stereo unspecified),?,0,21.3µM,?,?,-
COC(=O)N(C)c1nc2ccccc2s1,0,0,23.9µM,0,?,0
Cc1ccc(N2CCn3c2nc2c3c(=O)n(CCc3ccccc3)c(=O)n2C)cc1C,-,-,0,-,-,-
CCOC(=O)c1csc(NC(=O)c2ccc(OCC)cc2)n1,?,0,6.75µM,0,0,0
CCCOc1ccc(NC(=O)CC2C(=O)N(c3cccc(OC)c3)C(=O)N2CCc2ccncc2)cc1 (stereo unspecified),-,-,0,-,-,-
COc1cccc(/C=N/Nc2nc3ccccc3[nH]2)c1OC,2.5µM,-,5.4µM,4µM,0,-
C/C(CCC(C)C)=N\Nc1cc(C)c2ccccc2n1,0,0,12µM,0,0,0
COc1cc(OC)c(N(C)C(=O)c2cn(C3CCCC3)c(=O)c3c2c2ccccc2n3C)cc1Cl,-,-,0,-,-,0
COc1cccc(CN2C(=O)C3(SCC(=O)N3c3cc(C)cc(C)c3)c3ccccc32)c1 (stereo unspecified),-,-,0,-,-,-
CC(Sc1nnc(NCc2ccccc2)s1)C(=O)Nc1ccc2c(c1)C(=O)c1ccccc1C2=O (stereo unspecified),?,0,?,?,0,1.26µM
CC(=O)OC[C@H]1O[C@@H](Oc2cc(O)cc3oc(-c4ccc(O)cc4)cc(=O)c23)[C@H](O[C@@H]2O[C@@H](C)[C@H](O)[C@@H](O)[C@H]2O)[C@@H](O)[C@@H]1O,-,-,-,-,0,-
O=C(NC1CCCC1)C(c1cccnc1)N(C(=O)c1csnn1)c1ccc(F)cc1 (stereo unspecified),0,-,0,0,0,-
CCC(=O)Nc1ccc(C(=O)NNC(=O)c2ccccc2)cc1,0,0,0,0,0,-
CCCCN(CCCC)CCNC(=O)c1cc(=O)[nH]c2ccc(S(=O)(=O)N3CCCCCC3)cc12,-,-,0,-,-,-
C=CCOc1cccc(C(=O)/C=C2/C(=O)Nc3ccccc32)c1,0,-,7.6µM,0,0,-
COc1ccc(-c2cc(C(=O)NCc3cccnc3)no2)cc1OC,0,0,0,0,0,0
CCC(C)NC(=O)CSc1nc2cc3c(cc2c(=O)n1CCCCCC(=O)NCc1ccc2c(c1)OCO2)OCO3 (stereo unspecified),-,-,0,-,-,-
Cc1ccc(NC(=O)Cn2nc(C)c3nn(-c4ccc(Cl)cc4)c(C)c3c2=O)cc1C,-,-,0,-,-,-
c1ccc2nc(-c3nc4ccccc4o3)ccc2c1,3.2µM,1µM,0.24µM,?,?,-
Cc1ccc(CC(=O)Nc2cccc(C)n2)cc1,?,0,?,?,20.6µM,12.6µM
Cc1ccc(C(=O)O/N=C(\N)Cc2cccs2)cc1[N+](=O)[O-],3.2µM,-,0,2.2µM,?,-
N#CCCN/N=C(/Cc1nc2ccccc2[nH]1)c1ccc(Cl)cc1,?,0,27µM,0,?,14µM
O=C(Nc1cccc(Br)c1)c1cc(-c2ccc3c(c2)OCCO3)on1,-,-,0.67µM,-,-,-
O=C(Nc1ccc(C(=O)N2CCOCC2)cc1)Nc1cccc2ccccc12,0,0,15µM,0,?,0
SMILES,Rab9 promoter act,Luc counter,FLuc counter,NPC1 promoter act,ELG1 genotoxic,SMN2 splice enh
CC(C)(C)c1ccc(-c2nc(C=O)c3ccccn23)cc1,0,0,15µM,0,0,0
CC(C)OCCCNC(=O)C(=O)Nc1c2c(nn1-c1ccccc1)CS(=O)(=O)C2,-,-,0,-,-,-
[O-]/[N+](=C\C=C\c1ccccc1)c1ccccc1,1.78µM,-,4.78µM,2.51µM,?,-
O=C(COc1ccccc1)Nc1ccc2[nH]ncc2c1,0,-,?,0,0,-
O=C(Nc1nc2ccccc2[nH]1)c1ccccc1O,0.89µM,-,2.7µM,1.8µM,?,-
O=C(O)COCC(=O)Nc1ccc2c(c1)ncn2CCc1ccccc1,0,-,0,0,0,-
COc1ccc(OC)c(-c2nn(-c3ccccc3)cc2C(=O)N2CCc3ccccc3C2)c1,0,-,0,0,0,-
CCOC(=O)Cn1cnc2c(cnn2-c2ccc(Cl)cc2)c1=O,?,-,?,0,0,-
Cc1ccccc1OCCC(=O)Nc1ccc2c(C)cc(=O)oc2c1,0,-,0,0,0,-
O=C(COc1ccc(F)cc1Br)N1CCc2ccccc21,0.63µM,0,0.76µM,2.8µM,1.6µM,11µM
